# Mcl1-Noxa inh – disrupts binding of human Mcl-1 to Noxa peptide; hit rate 1.5% among 220,000; AID 1022; inhibition, % at 21.7 µM; TR-FRET Mcl-1/Noxa peptide binding, 2 h;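 active = compounds that cut the protein-peptide binding signal by more than 50% relative to plate controls in a single-dose test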;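 note: His-tagged Mcl-1 with rhodamine Noxa BH3 peptide and terbium anti-His antibody; 0% = Mcl-1 plus Noxa peptide wells and 100% = peptide-only wells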
# Bim-Mcl-1 – disrupts Bim peptide binding to human Mcl-1 | Q07820 | Bead-based flow cytometry, Bim peptide-Mcl-1 binding | inhibition, % at 10 µM | hit rate 0.1% among 190,000 | AID 1009; in the data active = inhibition above about 40%;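 note: 0% = no compound tracer wells and 100% = peptide blocker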
# eIF4E-4G inh – eIF4E/eIF4G interaction inhibition in translation initiation; AID 782; TR-FRET eIF4E-eIF4GI(517-606) binding, 2 h; hit rate 0.37% among 220,000; inhibition, % at 21.7 µM; P63073+Q04637;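 active = inhibition above about 30%, limit read from the data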;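 note: 0% = full FRET control wells and 100% = background wells lacking eIF4GI fragment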
# Mcl1 Bid PPI – Mcl-1/Bid interaction inhibition; TR-FRET Mcl-1/Bid-Dy647 peptide binding, 1536-well; inhibition, % at 21.7 µM; AID 1021; Q07820; hit rate 0.97% among 220,000;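 active = compounds that cut the binding signal by more than half at the single screening dose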;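 note: His-tagged Mcl-1 with europium anti-His antibody binding Bid BH3 peptide; 0% = Mcl-1 plus peptide wells and 100% = peptide-only wells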
# 14-3-3 Bad PPI – disrupts binding of bovine 14-3-3 zeta to phospho-Bad peptide; P63103; TR-FRET 14-3-3zeta/Dy647-pBad peptide displacement, 1 h; AID 781; hit rate 0.71% among 220,000; inhibition, % at 21.7 µM;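 active = inhibition above about 70%, limit read from the data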;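 note: 0% = full 14-3-3 plus peptide FRET controls and 100% = background without 14-3-3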
# Target sequence (P63103 whole entry, looked up): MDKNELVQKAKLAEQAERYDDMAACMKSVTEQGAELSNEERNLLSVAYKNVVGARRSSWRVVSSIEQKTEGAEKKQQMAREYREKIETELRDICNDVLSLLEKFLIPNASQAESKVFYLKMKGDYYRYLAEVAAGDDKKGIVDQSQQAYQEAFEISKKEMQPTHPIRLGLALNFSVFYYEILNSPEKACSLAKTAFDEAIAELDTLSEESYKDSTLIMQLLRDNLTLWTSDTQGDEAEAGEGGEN
# Pf gametocyte – kills late stage P. falciparum gametocytes. P. falciparum stage V gametocytes, ATP luminescence, 24 h. inhibition, % at 10.9 µM. hit rate 0.065% among 150,000;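 active = inhibition above the mean plus 3 SD of compounds within the control limits, set per campaign, cut at about 38% in these data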;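 note: 0% = DMSO wells and 100% = medium only without gametocytes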
# Starred values were filed as active, the others as inactive; / = no result given; [ ] = another dose, or the depositor's remark. Rows were chosen to be rich in hits. Some 2.7% of all compounds tested hit in one or more screens of this group.
SMILES,Mcl1-Noxa inh,Bim-Mcl-1,eIF4E-4G inh,Mcl1 Bid PPI,14-3-3 Bad PPI,Pf gametocyte
CN(C)c1ccnc(Nc2ccccc2)c1C#N,1,1,2,-30,-17,11
O=C(O)/C=C\C(=O)Nc1ccc(Oc2ccccc2)cc1,-13,2,1,-7,37,/
O=C(c1ccc([N+](=O)[O-])cc1[N+](=O)[O-])n1cnc2ccccc21,7,-2,1,-6,-1,/
O=C(COC(=O)/C=C/c1ccco1)Nc1ccccc1,-10,0,7,-13,12,10
CC1(N(O)C=C2C=CC(=O)C=C2)CCCCC1=O (configuration not stated),-15,/,-3,-8,-5,-2
Cc1ccc2c(c1)N(CCC(=O)NCCN1CCOCC1)C(=O)CO2,52*,-3,-9,-7,-9,-14
CCNc1nn2ccccc2c1/C=C(\C#N)C(=O)OCC,6,/,10,-6,1,/
O=C(Cn1cc(S(=O)(=O)Cc2ccccc2)c2ccccc21)Nc1ccccc1,14,-4,-5,-19,3,/
COc1ccc(-n2cc(-c3ccc(OC(F)F)cc3)[n+]3c2CCCCC3)cc1,9,-1,1,90*,12,-9
CCSc1cnc(-c2ccccc2)n1CC,17,-2,12,20,61,/
COc1ccc(/C=C/C(O)=C(\C#N)c2nnc(N3CCOCC3)n2-c2ccccc2)cc1OC,9,1,-2,10,-5,2
O=C1C(Cl)=C(Nc2ccc3cn[nH]c3c2)C(=O)c2ccccc21,93*,/,-3,-67,-2,/
Cc1ccc(-c2[nH]ncc2/C=N/n2c(COc3ccccc3)nc3ccccc3c2=O)cc1,-15,-1,2,10,19,23
COc1ccc(CCNC(=O)Cn2cnc3c(cnn3-c3ccccc3Cl)c2=O)cc1OC,0,0,31*[fluorescence artefact?],-2,1,-27
CCN1C(=O)S/C(=C/c2ccc(Sc3nc4ccccc4[nH]3)o2)C1=O,23,-9,0,-12,-15,1
NN1C(=O)/C(=C2/Sc3ccccc3N2CCCS(=O)(=O)O)SC1=S,/,/,/,/,/,19
O=c1c(C=NCCCO)c(-c2ccccc2)[nH]n1-c1nc2ccccc2s1,33,-1,0,62*,71*,/
C/C=C(\C)C(=O)Nc1cccc(C2=NOC3(C2)C[C@@H](C(N)=O)N(C(=O)c2ccccc2C(=O)c2ccccc2)C3)c1 (some centres not stated),-3,/,-1,-32,-1,0
O=C(Nc1ccccc1)c1ccc2ccccc2n1,5,-1,-1,-4,80*,/
COc1cccc(OC)c1OCCCCn1cnc2ccccc2c1=O,3,-3,0,51*,43,16
Cc1cc2c(C)cc(=O)[nH]c2cc1NC(=O)CCl,25,/,7,5,5,-7
COc1cnn(-c2ccc(Br)cc2)c(=O)c1SCc1ccccc1,76*,-4,1,-29,-14,-31
CC(=O)OCC1OC(n2ncc(=O)n(Cc3ccccc3)c2=O)C(OC(C)=O)C1OC(C)=O (configuration not stated),18,0,2,-8,-5,-10
O=C1NC(=S)S/C1=C1\Sc2ccccc2N1CCCS(=O)(=O)O,74*,-5,2,5,10,-12
CCN(CC)c1ccc(/C=N/Nc2ccccc2)c(O)c1,57*,0,1,-123,-10,/
SMILES,Mcl1-Noxa inh,Bim-Mcl-1,eIF4E-4G inh,Mcl1 Bid PPI,14-3-3 Bad PPI,Pf gametocyte
CC(=O)c1c(C(=O)O)c2ccccc2[nH]c1=O,3,/,92*,-7,5,10
CCn1c(C)nc2cc(C(N)=O)ccc21,9,/,-10,-12,-2,/
CCC(C)c1ccc(S(=O)(=O)N2CCN3CCCC3C2)cc1 (configuration not stated),/,/,/,/,/,16
O=C(CN1c2cccc3cccc(c23)S1(=O)=O)Nc1ccc(S(=O)(=O)N2CCOCC2)cc1,43,-1,23,-64,5,-5
CC(C)Cn1c(N)c(C(=O)COC(=O)c2ccccc2F)c(=O)n(C)c1=O,-19,-3,-2,1,6,/
Cc1ccc2nc(NC(=O)c3cccc(-c4cc5ccccc5oc4=O)c3)sc2c1,32,-1,-25,75*,59,/
COc1ccccc1C(=O)O/N=C(/C)c1ccc(N2C(=O)C3CCCCC3C2=O)cc1 (configuration not stated),18,-1,6,2,-2,14
Cc1ccc(Nc2c(-c3ccc(C)o3)nc3cnccn23)cc1,51*,-2,5,-8,-1,/

# Bioassay records: PubChem, several laboratories
